Values joined by “and” are separate entries in the source; they are usually repeats but may differ in a detail not shown here. Identical values can stand only once. About 79,000 compounds went through this panel and 15% of them were active in at least one assay; those are over-represented in the sample as a whole. Values without a mark were called inactive. Active and inactive are the calls of the source. No stated cut-off is given here; in the data, active means growth inhibition above about 70%; inactive means the rest.
What was measured:
[1] = NCI Yeast Anticancer Drug Screen. Data for the rad50 strain (AID 155);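 further: 0% = growth of vehicle-only cultures of the same strain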; conditions: S. cerevisiae rad50 strain growth inhibition, hits give high values; at 50.0 µM unless noted
Summary of the method: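 Vehicle-treated cultures provide the reference for the growth inhibition reported for compound-exposed, repair-deficient yeast.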

[2] = NCI Yeast Anticancer Drug Screen. Data for the mec2-1 strain (AID 157); conditions: S. cerevisiae mec2-1 strain, hits give high values; at 50.0 µM unless noted
Summary of the method: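 Cells of the genetically defined mec2-1 yeast strain are incubated with test compound. Inhibition of growth is calculated against vehicle-treated controls.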

[3] = NCI Yeast Anticancer Drug Screen. Data for the sgs1 mgt1 strain (AID 161);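 further: 0% = growth of cultures given vehicle only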; conditions: S. cerevisiae sgs1 mgt1 strain, hits give high values; at 50.0 µM unless noted
Summary of the method: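 Inhibition of yeast growth, normalised to vehicle-treated controls, is reported for a strain bearing genetic alterations in DNA damage repair.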

[4] = NCI Yeast Anticancer Drug Screen. Data for the cln2 rad14 strain (AID 165);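 further: 0% = growth equal to vehicle treated cultures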; conditions: S. cerevisiae cln2 rad14 strain, hits give high values; at 50.0 µM unless noted
Summary of the method: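 The screen exposed genetically defined yeast (cln2 rad14) to test compounds and scored growth inhibition relative to vehicle-treated controls.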

[5] = NCI Yeast Anticancer Drug Screen. Data for the bub3 strain (AID 167); conditions: S. cerevisiae bub3 mutant strain, hits give high values; at 50.0 µM unless noted
Summary of the method: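 Mutant yeast screening strain plus compound; vehicle-treated cultures serve as the 0% inhibition reference.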

[6] = NCI Yeast Anticancer Drug Screen. Data for the mlh1 rad18 strain (AID 175); conditions: S. cerevisiae mlh1 rad18 strain growth inhibition, hits give high values; at 50.0 µM unless noted
Summary of the method: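 Compound-treated yeast growth, normalised to vehicle controls. Strain bears defined DNA repair mutations.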

O=C1N(C2CCCCC2)C(/C=C/c2ccccc2)C1(c1ccccc1)c1ccccc1 (stereo not given)
growth inhibition [1]: 22.4%
growth inhibition [2]: 0.25%
growth inhibition [3]: 3.65%
growth inhibition [4]: 19.6%
growth inhibition [5]: -6.05%
growth inhibition [6]: 4.7%

COC1CCC2C3CCC(C3)C12 (stereo not given)
growth inhibition [1]: 26.9%
growth inhibition [2]: -2%
growth inhibition [3]: 6.4%
growth inhibition [4]: 5.05%
growth inhibition [5]: -12.9%
growth inhibition [6]: -10.2%

C/C(=C\CNc1ncnc2c1ncn2CCC#N)CO
growth inhibition [1]: -17%
growth inhibition [2]: 13.2%
growth inhibition [3]: -33.2%
growth inhibition [4]: 1.5%
growth inhibition [5]: 14.8%
growth inhibition [6]: -15.9%

COC(=O)c1cc(OCC#CC#CCOc2ccc(O)c(C(=O)OC)c2)ccc1O
growth inhibition [1]: 3%
growth inhibition [2]: -5.8%
growth inhibition [3]: 9.65%
growth inhibition [4]: -1.2%
growth inhibition [5]: -4.15%
growth inhibition [6]: 14.1%

CC(C)NC(=O)OCc1c(COC(=O)NC(C)C)c2n(c1Br)CCC2
growth inhibition [1]: 32.8%
growth inhibition [2]: 26.1%
growth inhibition [3]: -9.6%
growth inhibition [4]: 16.9%
growth inhibition [5]: 0.2%
growth inhibition [6]: -51.4%

O=CC(=O)C(O)C(O)C(O)CO (stereo not given)
growth inhibition [1]: 9.5%
growth inhibition [2]: 22.9%
growth inhibition [3]: 26.2%
growth inhibition [4]: -0.05%
growth inhibition [5]: -4.95%
growth inhibition [6]: 19.4%

CC1(C)CCC(CC(=O)O)(CC(=O)O)CC1
growth inhibition [1]: -5.25%
growth inhibition [2]: 8.8%
growth inhibition [3]: -1.7%
growth inhibition [4]: -17.3%
growth inhibition [5]: -2.9%
growth inhibition [6]: 11.4%

O=C(O)Cn1c(=O)[nH]c(=O)c2[nH]cnc21
growth inhibition [1]: 4.6%
growth inhibition [2]: -26.4%
growth inhibition [3]: -0.3%
growth inhibition [4]: 13.8%
growth inhibition [5]: -9.2%
growth inhibition [6]: -12%

COc1ccc(C)cc1Sc1ccc([N+](=O)[O-])cc1C
growth inhibition [1]: 0.65%
growth inhibition [2]: -17.9%
growth inhibition [3]: -8.35%
growth inhibition [4]: -19.2%
growth inhibition [5]: 8.95%
growth inhibition [6]: -19.2%

Cc1ccc(S(=O)(=O)N/N=C(/c2nc3ccc([N+](=O)[O-])cc3[nH]c2=O)C(O)c2ccc(C(O)/C(=N\NS(=O)(=O)c3ccc(C)cc3)c3nc4ccc([N+](=O)[O-])cc4[nH]c3=O)cc2)cc1 (stereo not given)
growth inhibition [1]: -16.6%
growth inhibition [2]: -27.6%
growth inhibition [3]: -26.2%
growth inhibition [4]: 0.6%
growth inhibition [5]: -32.7%
growth inhibition [6]: -10.3%

CC(C)C(=O)/C=C/c1ccc(Cl)cc1
growth inhibition [1]: 0.95% and -1.3%
growth inhibition [2]: -18.9% and -16.6%
growth inhibition [3]: -16.1% and -10.2%
growth inhibition [4]: -66.7% and -44.9%
growth inhibition [5]: -0.75% and -28.1%
growth inhibition [6]: -16.9% and -8.65%

COC(C(=O)NN)c1ccccc1 (stereo not given)
growth inhibition [1]: -25.1%
growth inhibition [2]: -60.5%
growth inhibition [3]: -59.8%
growth inhibition [4]: -43.5%
growth inhibition [5]: -35.5%
growth inhibition [6]: -35.8%

COC(=O)C1C(O)C(C)C(O)C(C)(O)/C=C/C=C(C)C(=O)Nc2c(C)c(OC(C)=O)c3c(c2O)C(=O)C(C)=C2OCOC(=C23)C(C)=CC(C)(O)C(O)C(C)C1OC(C)=O (stereo not given)
growth inhibition [1]: 4.6%
growth inhibition [2]: -19.9%
growth inhibition [3]: 5.5%
growth inhibition [4]: 4.05%
growth inhibition [5]: 3.05%
growth inhibition [6]: 18.8%

CCCC(=O)N(CCC(C)C)c1ccccc1
growth inhibition [1]: -12.6%
growth inhibition [2]: 6.3%
growth inhibition [3]: 2.45%
growth inhibition [4]: 9.9%
growth inhibition [5]: -9.25%
growth inhibition [6]: -7.8%

O=C(Cc1csc(-c2nc(CC(=O)NNc3ccccc3)cs2)n1)NNc1ccccc1
growth inhibition [1]: 12.7%
growth inhibition [2]: -3.4%
growth inhibition [3]: -27.9%
growth inhibition [4]: -38.4%
growth inhibition [5]: 2.75%
growth inhibition [6]: -12.6%

Cn1c2ccc(Cl)cc2c2ccc3c(c21)C(=O)C=CC3=O
growth inhibition [1]: -21.9%
growth inhibition [2]: -33%
growth inhibition [3]: -18.3%
growth inhibition [4]: 14.2%
growth inhibition [5]: -25.2%
growth inhibition [6]: -8.05%

CC12CCC(=O)C=C1CCCC2=O (stereo not given)
growth inhibition [1]: -7.6%
growth inhibition [2]: -12.3%
growth inhibition [3]: -11.6%
growth inhibition [4]: -14.7%
growth inhibition [5]: -7.75%
growth inhibition [6]: -3.4%

Cc1nc2c(c(=O)[nH]1)C(c1ccccc1)C(C)(C)O2 (stereo not given)
growth inhibition [1]: 3.6%
growth inhibition [2]: -23.3%
growth inhibition [3]: -3.6%
growth inhibition [4]: -4.5%
growth inhibition [5]: 6.15%
growth inhibition [6]: 6.85%

NC(=O)Cc1ccc2c3c(cccc13)CC2
growth inhibition [1]: 15.4%
growth inhibition [2]: 5.45%
growth inhibition [3]: 2.45%
growth inhibition [4]: -34.2%
growth inhibition [5]: 11.8%
growth inhibition [6]: 9.05%

CCOC(=O)C(=CN1CCNC1=S)C(=O)OCC
growth inhibition [1]: -30.6%
growth inhibition [2]: -33.6%
growth inhibition [3]: -25.6%
growth inhibition [4]: -1.6%
growth inhibition [5]: -15.8%
growth inhibition [6]: -3.85%

Cc1cc[n+]2cc(-c3ccc(/C=N/N=C(N)N)cc3)n(C)c2c1
growth inhibition [1]: 22.9%
growth inhibition [2]: 33.9%
growth inhibition [3]: 18.7%
growth inhibition [4]: 28.9%
growth inhibition [5]: -8.75%
growth inhibition [6]: 29.9%

c1cc2c(cc1CSCc1c(CSCc3ccc4c(c3)OCO4)c(CSCc3ccc4c(c3)OCO4)c(CSCc3ccc4c(c3)OCO4)c(CSCc3ccc4c(c3)OCO4)c1CSCc1ccc3c(c1)OCO3)OCO2
growth inhibition [1]: -0.95%
growth inhibition [2]: -8.65%
growth inhibition [3]: -1.4%
growth inhibition [4]: -39%
growth inhibition [5]: 2.55%
growth inhibition [6]: 9.3%

Cc1cccc2oc3c(c(=O)c12)CC(O)C(C)(C)O3 (stereo not given)
growth inhibition [1]: 15.6%
growth inhibition [2]: -3.85%
growth inhibition [3]: 20.7%
growth inhibition [4]: -7.85%
growth inhibition [5]: 5.65%
growth inhibition [6]: -45%

COC1C(CO)OC(O)C(O)C1O (stereo not given)
growth inhibition [1]: -6.75%
growth inhibition [2]: 2.25%
growth inhibition [3]: -5.2%
growth inhibition [4]: -5.45%
growth inhibition [5]: -6.9%
growth inhibition [6]: 4%

CC1CCC(C(=O)O)(C(Br)C(=O)O)CC1 (stereo not given)
growth inhibition [1]: -14.5%
growth inhibition [2]: -12.7%
growth inhibition [3]: -12.8%
growth inhibition [4]: -27.9%
growth inhibition [5]: -20.8%
growth inhibition [6]: -3.3%

Nc1c(Cl)ncnc1Nc1ccc(CCO)cc1
growth inhibition [1]: -3.6%
growth inhibition [2]: -9.25%
growth inhibition [3]: 22.6%
growth inhibition [4]: -60.3%
growth inhibition [5]: -4.4%
growth inhibition [6]: -8.75%

CCOC(=O)C(CCc1ccccc1)C(C)=O (stereo not given)
growth inhibition [1]: -0.75%
growth inhibition [2]: -7.95%
growth inhibition [3]: -0.25%
growth inhibition [4]: 40.5%
growth inhibition [5]: 2.45%
growth inhibition [6]: -11.8%

CC(C)(CBr)CC(=O)NC1CCCCC1
growth inhibition [1]: -22%
growth inhibition [2]: 5.8%
growth inhibition [3]: 3.3%
growth inhibition [4]: 1.8%
growth inhibition [5]: 10.2%
growth inhibition [6]: 50%

O=C(O)c1ccc(/C=N/N=C2c3ccccc3-c3ccccc32)cc1
growth inhibition [1]: 66.6%
growth inhibition [2]: 35.5%
growth inhibition [3]: 41%
growth inhibition [4]: 72.1% (active)
growth inhibition [5]: -4.5%
growth inhibition [6]: 64.2%

CC1(C)OC(CCl)C2OC(C)(C)OC(CCl)C2O1 (stereo not given)
growth inhibition [1]: 11.1%
growth inhibition [2]: 9.3%
growth inhibition [3]: -7.35%
growth inhibition [4]: 3.85%
growth inhibition [5]: -4.95%
growth inhibition [6]: 2.75%

O=Cc1ccc(N2CCOCC2)cc1
growth inhibition [1]: 9.2%
growth inhibition [2]: -2.1%
growth inhibition [3]: -11.2%
growth inhibition [4]: -29.6%
growth inhibition [5]: -18.9%
growth inhibition [6]: 1.95%

C=CCC1(CN(C)C)CC/C(=C\c2ccc(Cl)cc2)C1=O (stereo not given)
growth inhibition [1]: 55.2%
growth inhibition [2]: 23.6%
growth inhibition [3]: 59.8%
growth inhibition [4]: 42.2%
growth inhibition [5]: 16.3%
growth inhibition [6]: 52.5%

CSC(=N)N
growth inhibition [1]: -8.55% and -15.6%
growth inhibition [2]: -18.2% and -17.4%
growth inhibition [3]: -52.2%
growth inhibition [4]: -46%
growth inhibition [5]: 1.45%
growth inhibition [6]: -2.95% and -29.8%

CC(=O)C[n+]1ccccc1
growth inhibition [1]: -9.85%
growth inhibition [2]: -9%
growth inhibition [3]: -1.75%
growth inhibition [4]: 3.75%
growth inhibition [5]: 15.6%
growth inhibition [6]: 14.2%

N#C/C(=C\c1c[nH]c2ccccc12)C(N)=O
growth inhibition [1]: 13.6% and 2.05%
growth inhibition [2]: 5.15% and -7.45%
growth inhibition [3]: 7.3%
growth inhibition [4]: 18.8%
growth inhibition [5]: -7.3%
growth inhibition [6]: 22.5% and 5.8%

O=C(O)CCNCCC(=O)O
growth inhibition [1]: 8.45%
growth inhibition [2]: -6.75%
growth inhibition [3]: 3.6%
growth inhibition [4]: -25.5%
growth inhibition [5]: 5.05%
growth inhibition [6]: 9.7%

C=C1C(=O)OC2/C=C(\C)C(O)/C=C\C(C)(O)CC(OC(=O)/C(C)=C/C)C12 (stereo not given)
growth inhibition [1]: -18%
growth inhibition [2]: -37.6%
growth inhibition [3]: -3.15%
growth inhibition [4]: -2%
growth inhibition [5]: -34.8%
growth inhibition [6]: -26.8%

COC1/C=C/OC2(C)Oc3c(C)c(O)c4c(c3C2=O)C(N)=C(NC2CC2)C(=NC(=O)/C(C)=C\C=C\C(C)C(O)C(C)C(O)C(C)C(OC(C)=O)C1C)C4=O (stereo not given)
growth inhibition [1]: 15.7%
growth inhibition [2]: 32.7%
growth inhibition [3]: 41.2%
growth inhibition [4]: 49%
growth inhibition [5]: 31.9%
growth inhibition [6]: 33.1%

COC(=O)C(C)(N=Cc1ccccc1)c1ccccc1 (stereo not given)
growth inhibition [1]: -34.2%
growth inhibition [2]: -30.9%
growth inhibition [3]: 6.7%
growth inhibition [4]: 17.4%
growth inhibition [5]: -9.75%
growth inhibition [6]: 0.6%

O=C(O)C1(O)CCCCC1
growth inhibition [1]: -4.85% and 6.9%
growth inhibition [2]: -2.45% and 9%
growth inhibition [3]: -7.35% and -1.65%
growth inhibition [4]: -21.2% and 16.4%
growth inhibition [5]: -7.2% and 19.6%
growth inhibition [6]: 6.65% and -7.05%

Reference: PubChem BioAssay (NCI)
